# NLRP3 yeast inh – blocks the NALP3 inflammasome reconstituted in yeast | Yeast reconstituted NLRP3/ASC/caspase-1, beta-gal luminescence, 24 h | inhibition, % at 10 µM | hit rate 0.39% among 330,000 | AID 2825;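 active = inhibition of 50% or more; inactive = inhibition below 50%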;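 also: plate controls were induced DMSO wells for no effect and uninduced yeast grown without galactose for full effect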
# TIM10 inh – TIM10 yeast growth inhibition; inhibition, % at 10 µM; S. cerevisiae TIM10 strain growth, BacTiter-Glo luminescence, 24 h; hit rate 1.4% among 330,000; AID 463195;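 active = inhibition of 40% or more at the single tested concentration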;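 also: wild-type TIM10 isogenic control strain grown at permissive 25 °C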
# CR mimetic SO – lowers age-related superoxide in aged yeast cells | S. cerevisiae aged cells, superoxide DHE fluorescence; hits give low values | superoxide response (% of plate mean), % at 10 µM | hit rate 0.18% among 330,000;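 active = superoxide response under a set limit, about three screen SD below normal, cut at about 65% in these data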;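 also: yeast aged for seven days with compound at 30 °C before DHE staining; 100% = average MFI of all compound-treated wells on the plate with controls excluded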
# tim23-1 inh – tim23-1 yeast growth inhibition. S. cerevisiae tim23-1 growth, BacTiter-Glo luminescence, 24 h. inhibition, % at 20 µM. hit rate 1.3% among 330,000. AID 463212;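 active = growth inhibition of the mutant yeast at or above 50%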;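 also: temperature-sensitive mutant grown at 25 °C; plate controls were DMSO-treated mutant yeast for no effect and medium wells lacking yeast for full effect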
# tim10-1 inh – inhibits growth of tim10-1 mutant yeast | S. cerevisiae tim10-1 ts strain growth, BacTiter-Glo, 24 h | inhibition, % at 20 µM | hit rate 2.2% among 330,000;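 active = inhibition of at least 40%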;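 also: mutant grown at 25 °C; 0% = DMSO wells with yeast and 100% = wells holding no yeast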
# CR mimetic CP – confirmation of caloric restriction mimetics inhibiting yeast age-related superoxide; hit rate 1% among 850; shares compounds with CR mimetic SO; AID 434994; S. cerevisiae aging, superoxide DHE fluorescence; hits give low values; superoxide response (% of plate), % at 10 µM;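 active = superoxide signal below 65% of the plate average of sample wells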;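 also: cells aged with compound for 7 days at 30 degrees C before staining; 100% equals mean DHE fluorescence of all compound wells on the plate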
# DHE counter – DHE fluorescence interference, counter-screen artifact; shares compounds with CR mimetic SO; S. cerevisiae BY4741, flow cytometry; hits give low values; fluorescence response, % at 10 µM; 850 tested, under 10 active;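 active = fluorescence response below 15%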;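 also: percent of the mean fluorescence averaged over all compound wells on the plate; lower means stronger quenching of DHE signal or ROS scavenging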
# * marks the source's active call; other numbers are inactive results; i = inactive; / = not tested or not shown. Most compounds without a hit are left out; they make up all but 3.8% or so of the library.
SMILES,NLRP3 yeast inh,TIM10 inh,CR mimetic SO,tim23-1 inh,tim10-1 inh,CR mimetic CP,DHE counter
CCn1c2ccc(CC(=O)O)cc2c2cc(CC(=O)O)ccc21,1,-8,105,1,-5,101,103
S=C(NCc1ccccc1)N/N=C/c1cccs1,31,34,95,39,32,/,/
COc1ccc(N2CCN(C(=O)c3ccc(C)cc3Cl)CC2)cc1,23,12,95,24,16,97,91
Cc1cccc(NC(=O)c2cc(C)nc3ccccc23)c1,0,-5,56*,4,28,97,93
Cc1ccc(CSc2ncnc3onc(C)c23)cc1,41,-3,58*,5,-1,112,111
CCOc1ccccc1NC(=O)COC(=O)C(CC(C)C)N1C(=O)C2CC=CCC2C1=O (stereo unspecified),-1,13,65*,29,39,111,89
Cc1[nH]c2ccccc2c1C(=O)C(=O)NCc1ccco1,4,12,111,13,18,/,/
Cc1ccc([N+](=O)[O-])cc1NC(=S)NC(=O)C(C)(C)C,28,15,95,26,16,/,/
Fc1ccccc1COc1ccc(C(=S)N2CCCC2)cc1,33,3,65*,33,16,107,93
Nc1ccc(SCC(=O)Nc2cccc([N+](=O)[O-])c2)cc1,1,7,104,-8,13,/,/
O=C(CN1C(=O)NC2(CCc3ccccc32)C1=O)c1ccc(Cl)cc1 (stereo unspecified),4,-5,87,26,6,/,/
NC(=O)CC1C(=O)N(c2ccc(Cl)cc2)C(=S)N1NC(=O)c1cccc(F)c1 (stereo unspecified),3,-8,21*,-3,8,99,107
O=C1CC(=C2c3ccccc3-c3ccccc32)C(=O)N1CCCCN1CCN(c2ccccc2)CC1,30,28,15*,22,8,97,94
COc1ccccc1NC(=O)C(C)OC(=O)C1COc2ccccc2O1 (stereo unspecified),-1,7,100,21,13,/,/
O=[N+]([O-])c1cccc(-c2ccc(SCc3cccnc3)nn2)c1,-42,26,119,5,37,/,/
Cc1ccc(-n2cc(-c3ccccc3)c3c(NN4CCOCC4)ncnc32)cc1,15,23,62*,38,8,88,101
CCOc1cccc(/C=C/c2ccc3cccc(O)c3n2)c1OC,-8,6,42*,36,36,101,95
Cc1cccc([C@@H](NC(=O)OC(C)(C)C)C(=O)OC(C)(C)C)c1,47,10,62*,27,14,102,91
Cc1cccc(NC(=O)COc2ccc(-c3nn(C)c(=O)c4ccccc34)cc2)c1,46,10,104,24,4,/,/
CCc1cccc(C)c1NC(=O)c1ccoc1C,-6,-3,64*,6,15,108,104
Cc1ccccc1-n1c(-c2csc(C)c2C)n[nH]c1=S,4,18,128,16,28,/,/
COc1cccc(CNC(=O)c2ccc(NC(=O)CC3SC(N4CCCC4)=NC3=O)cc2)c1 (stereo unspecified),1,0,99,8,4,/,/
CCN(c1ccccc1)S(=O)(=O)c1ccc(C(=O)Nc2nnc(C3CC3)o2)cc1,17,20,99,17,23,97,90
Cc1ccc2c(c1)C=CC(C)(C)S2=O (stereo unspecified),23,-3,64*,1,9,97,112
Cc1ccc(N2C(=O)C(CN3CCOCC3)C2c2ccccc2)cc1 (stereo unspecified),2,11,74,27,29,/,/
SMILES,NLRP3 yeast inh,TIM10 inh,CR mimetic SO,tim23-1 inh,tim10-1 inh,CR mimetic CP,DHE counter
COc1cccc(C(NC(C)=O)c2ccc3cccnc3c2O)c1 (stereo unspecified),33,-39,104,43,1,/,/
O=C(Nc1ccccc1)c1cc(-n2cnnc2)ccc1Cl,9,5,99,-12,4,/,/
NC(=O)c1cc(NC(=O)CCc2nc3ccccc3s2)cc(C(N)=O)c1,0,-11,92,0,5,/,/
COc1cccc2c1nc(C)c1cc(C)oc12,-5,6,119,17,21,/,/
COc1cc(SC)ccc1C(=O)N1CCN(c2ccccc2)CC1,12,-6,94,19,21,102,99
Cc1ccc(-c2nnc(Nc3ccc4c(c3)OCO4)c3ccccc23)cc1S(=O)(=O)NCCO,-8,-10,103,-17,-2,103,94
CC(=O)Nc1ccc(Nc2nnc(-c3ccc(C)c(S(=O)(=O)NCC4CCCO4)c3)c3ccccc23)cc1 (stereo unspecified),16,6,86,6,-8,107,104
O=C(Nc1ccccc1F)NC1CCCc2ccccc21 (stereo unspecified),18,5,81,8,6,/,/
CC(C)O/C(=N\S(=O)(=O)c1ccc(Cl)cc1)c1ccccc1,8,2,82,24,18,/,/
OCCCNc1ncnc2c1cnn2-c1ccc(Cl)cc1,26,7,92,27,38,92,90
COc1cc(Nc2ncnc(N)n2)cc(OC)c1,-7,39,59*,24,10,105,110
CCCCC(=O)NC(c1ccco1)c1cc(Cl)c2cccnc2c1O (stereo unspecified),3,-33,98,43,33,/,/
Cc1ccc(C)c(NC(=O)CN(C)C(=O)c2ccccc2OCc2ccccc2Cl)c1,4,11,100,40,27,/,/
CCCN(CCC)CC(O)Cn1c2ccccc2c2ccccc21 (stereo unspecified),20,14,80,5,-6,97,94
Cc1ccc(C)c(C(=O)COC(=O)C2CCN(c3ccc(C(F)(F)F)cn3)CC2)c1,13,-3,107,1,12,/,/
CCCn1c2ccccc2c2cc(C(=O)O)ccc21,-27,-2,114,17,13,106,96
O=C(Cc1ccc(Cl)cc1)Nc1cc(S(=O)(=O)N2CCOCC2)ccc1N1CCCC1,4,2,101,26,17,134,122
CSc1cccc(NS(=O)(=O)c2ccccc2)c1,30,3,104,-9,11,100,102
N#Cc1ccc(N2CCN(C(=O)c3cccc(F)c3)CC2)c(F)c1,15,10,109,21,20,99,102
CCCN1C2CCCC1CC(NC(=O)c1ccc(Br)cc1)C2 (stereo unspecified),16,4,119,0,-4,/,/
CCN1C(=O)/C(=C2\SC(N3CCOCC3)=NC2=O)c2ccccc21,3,-8,/,-13,9,/,/
COCc1nnc(NC(=O)c2ccc(S(=O)(=O)N3CCCC3)cc2)o1,12,-6,82,7,10,116,125
CN(C)CCNc1ncnc2c1cnn2-c1ccc(Cl)cc1,8,5,108,25,29,101,99
